# Screening results from PubChem.
# BAZ2B block – qHTS Assay for Inhibitors of BAZ2B; Potency, µM (top dose mostly 114 µM), hits mostly inhibitors; actives 4.4% (n = 360,000); AlphaScreen BAZ2B-H3K14Ac peptide displacement; also: nearly all actives have a fitted effect of over 60% in size
#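 Protein-peptide AlphaScreen: BAZ2B 50 nM, b-H3K14Ac 50 nM, 1x PBS pH 7.4 + 0.01% Tween-20. Preincubation 30 min RT; cpd 30 min RT (top 110 uM); beads 20 min RT, light-protected.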
# Six1-Eya2 inh – qHTS Assay for Inhibitors of the Six1/Eya2 Interaction | Homeobox protein SIX1 (Homo sapiens) + Protein phosphatase EYA2 (Homo sapiens), … | AlphaScreen GST-Six1/His-Eya2 binding, biochemical; stronger effect = lower value | activity change, % (no concentration beside the values) | actives 0.56% (n = 360,000) | AID 651725, 2012; in the data active = activity change below about -65%; inconclusive = mostly about -30% to -63%
#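 Compounds are tested against tagged Six1 and Eya2 proteins bridged by glutathione donor and nickel acceptor beads; after a one-hour incubation at 37 °C without light, AlphaScreen emission is recorded.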
# CtBP-E1A inh – qHTS Assay for Inhibitors of the CtBP/E1A Interaction | activity change, % (concentration not given with the values) | CtBP / adenovirus E1A interaction (AlphaScreen) | actives 0.49% (n = 340,000) | AlphaScreen GST-E1A/His-CtBP binding, 1536-well; stronger effect = lower value; in the data active = activity change below about -65%; inconclusive = mostly about -30% to -63%
#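 AlphaScreen with 125 nM GST-E1A and 125 nM His-CtBP (5X stocks) in Tris pH 8.0, 300 mM NaCl, BSA, Tween 20, TCEP. Compounds preincubated 2 h at 37 deg C, then glutathione donor/nickel acceptor beads added for 1 h at 37 deg C in dark.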
# G9a block – qHTS Assay for Inhibitors of Histone Lysine Methyltransferase G9a; Histone-lysine N-methyltransferase EHMT2 (Homo sapiens), Q96KQ7; G9a H3K9 monomethylation, AlphaScreen, 2 h; Potency, µM (highest dose often 102 µM), actives largely listed as inhibitors; actives 8.8% (n = 350,000); AID 504332, 2011; also: nearly all actives have a fitted effect of over 75% in size
#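 Signal arises when biotinylated H3K9 peptide, once monomethylated, bridges streptavidin donor and antibody-captured acceptor beads. Enzyme at 20 nM was preincubated 15 min with test compounds; peptide 500 nM and SAM 20 uM then reacted for 2 h.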
# JMJD2A Tudor inh – qHTS Assay for Inhibitors of JMJD2A-Tudor Domain; AID 504339, 2011; AlphaScreen JMJD2A-Tudor / H3K4me3 peptide binding; actives 4.4% (n = 390,000); Potency, µM (doses to about 114 µM), hits mostly inhibitors; also: nearly all actives have a fitted effect of over 50% in size
# HP1b chromo inh – HTS for Inhibitors of HP1-beta Chromodomain Interactions with Methylated Histone Tails; Chromobox protein homolog 1 (Homo sapiens), P83916; AlphaScreen HP1-beta / biotin-H3K9me3 peptide binding; Potency, µM (titrated, usually from 114 µM), most hits filed as inhibitors; actives 0.56% (n = 390,000); AID 540317, 2011; also: nearly all actives have a fitted effect of over 70% in size
#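 AlphaScreen: HP1-beta (50 nM) preformed 30 min with biotin-H3(1-18)K9me3 peptide (50 nM) in PBS pH 7.4, 0.01% Tween-20. Compound added for 30 min at RT, then streptavidin donor/nickel chelate acceptor beads (10 ug/mL) for 30 min.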
# Hits are given with their value; n = inactive; u = inconclusive; x = no result shown; [ ] = remark or other dose. This is a sample that favours compounds with a hit; in the whole collection about 10% have one here. Unless noted, calls follow the shape of the dose curve; as a rule, active = well fitted inhibition curve with a large enough effect; inconclusive = small, poorly fitted or top-dose-only effect; inactive = no such curve, though single readings can be large or run the other way.
SMILES,BAZ2B block,Six1-Eya2 inh,CtBP-E1A inh,G9a block,JMJD2A Tudor inh,HP1b chromo inh
CCOc1cc(N2CCOCC2)c(OCC)cc1NCC(=O)N1CCN(Cc2ccccc2)CC1,20µM,n,n,x,0.794µM,20µM
O=C1NNC(c2ccccc2)=N/C1=C\c1ccco1,71µM,n,n,x,u,n
O=C(O)CCC/C=C\C[C@@H]1C(/C=C/[C@@H](O)COc2cccc(C(F)(F)F)c2)[C@@H](O)C[C@@H]1O (some centres undefined),x,x,x,n,x,x
S=C(Nc1ccc2cn[nH]c2c1)Nc1ccc(Cl)cc1Cl,u,n,x,28.2µM,u,n
Cc1ccccc1OCCOCCN1CCCCCC1,u,n,n,40µM,u,u
CN(C)c1ccc(C(CN)c2c[nH]c3ccccc23)cc1 (centres undefined),11µM,u,n,32µM,35µM,u
COc1ccc(CC(=O)Nc2ccccc2N2CCCC2)cc1,u,n,n,x,n,n
N#Cc1ccsc1NC(=O)CCc1ccccc1,u,n,n,25µM,n,n
Cc1c(N=NC2=C(O)CC(C)(C)CC2=O)c(=O)n(-c2ccccc2)n1C,35.5µM,n,u,n[12.7 µM],50.1µM,u
COc1ccc(-n2c(=O)c3c4c(sc3n(CC(=O)C(C)(C)C)c2=O)CCCC4)c(OC)c1,n,x,x,u,n,n
CC(=O)OCCCNc1cc(Sc2nc3ccccc3s2)c2nonc2c1[N+](=O)[O-],n,n,n,u,n,n
Cc1ccc2nc(N(CCN(C)C)C(=O)/C=C/c3cccs3)sc2c1,n,n,n,n,n,n
Cc1cc(C)n(C(C)CC(=O)NCc2ccccc2C)n1 (centres undefined),n,x,x,n,n,n
O=C(CCS(=O)(=O)c1ccc(Br)cc1)NCc1ccco1,50µM,n,x,n,n,n
FC(F)(F)c1cccc(N2CCN(Cc3cccnc3)CC2)c1,n,n,n,14.1µM,1.26µM,u
COCCn1c(=O)c(-c2ccc(Cl)cc2)nc2cncnc21,x,x,x,n[12.7 µM],x,x
Nc1cc2c(cc1C(=O)c1cccc(Br)c1)OCCO2,35µM,n,n,18µM,45µM,u
CCc1noc(-c2ccc(N3CCCCC3)c([N+](=O)[O-])c2)n1,n,x,x,n,n,n
COc1ccc2c(c1)N(C)/C(=C/c1cccc[n+]1C)S2,u,n,n,35µM,u,n
O=C(Cc1ccc(Br)cc1)Nc1ccc(S(=O)(=O)N2CCCC2)cc1,n,x,x,x,x,x
O=[N+]([O-])c1cc(/C=N\Nc2nc(-c3ccccc3)cs2)ccc1O,13µM,n,n,11µM,u,u
COc1cccc(CNC(=O)C(NS(=O)(=O)c2cccs2)C(C)C)c1 (centres undefined),n,x,x,n,n,n
COc1cc(/C=N/Nc2nc(C)nc3c2cnn3-c2ccccc2)ccc1O,n,-67,-77,n,n,n
CC1=C(C(N)=O)C(c2ccc(C(C)C)cc2)n2nc(SCc3ccccc3)nc2N1 (centres undefined),n,x,x,n,n,n
CC(C)(C)n1cnc2cc(NCc3ccccc3O)ccc21,u,n,n,n,n,n
COc1ccc(Nc2nc(N)nc(COc3ccc(OC)cc3)n2)cc1,n,n,n,n,n,n
CCN(CC)c1ccc(NC(=O)CN2C(=O)CSc3ncccc32)c(C)c1,n,n,n,79µM,n,n
Cc1ccc(/C=N/NC(=O)Cn2nc(C)c([N+](=O)[O-])c2C)o1,n,n,n,50.1µM,n,n
CCc1ccc(NS(=O)(=O)c2ccc3oc(=O)c4ncn(CC)c4c3c2)cc1,u,x,x,10µM,n,n
COC(=O)c1ccccc1NC(=O)c1nn(C)c2c1COc1ccccc1-2,u,x,x,n,n,n
